DRD3 agonist = D3 dopamine receptor (human) agonism. P35462. D3R DiscoveRx beta-arrestin cells, luminescence, 90 min. max activation, %. 0.58% of 410,000 active; in the data active = max activation above about 30%
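Cells at 1500/well, incubated overnight, then treated with pinned compounds (dopamine as control) for 90 min at 37 degrees C. DiscoveRx reagent added for 30 - 60 minutes at room temperature; luminescence read.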
D1 agonist = activates the human D1 dopamine receptor | 1% of 360,000 active | HEK293 T-REx D1 cells, calcium flux, agonist mode | AID 504660 | activation, % at 2 µM | P21728; in the data active = activation above about 30%
Target sequence (P21728 whole entry, looked up): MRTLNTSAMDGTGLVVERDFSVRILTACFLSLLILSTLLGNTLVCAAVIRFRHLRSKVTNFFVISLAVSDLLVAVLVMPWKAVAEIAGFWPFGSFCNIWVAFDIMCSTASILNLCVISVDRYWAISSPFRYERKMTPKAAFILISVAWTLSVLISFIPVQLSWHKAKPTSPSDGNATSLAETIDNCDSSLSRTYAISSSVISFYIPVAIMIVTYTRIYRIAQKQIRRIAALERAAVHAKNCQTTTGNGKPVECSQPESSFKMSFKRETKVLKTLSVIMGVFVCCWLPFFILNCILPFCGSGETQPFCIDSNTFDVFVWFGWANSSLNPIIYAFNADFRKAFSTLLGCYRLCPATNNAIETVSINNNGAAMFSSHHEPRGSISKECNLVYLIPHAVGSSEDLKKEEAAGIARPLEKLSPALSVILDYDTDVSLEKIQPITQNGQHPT
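Agonism was scored from calcium flux recorded over 180 s (1 read/s) after pintool compound addition, following a 10-cycle baseline. Cells were inducible force-coupled HEK293 TREx D1, plated overnight at 30 C and loaded with no-wash calcium dye.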
DRD3 antagonist = antagonists of human D3 dopamine receptor; max response, negative = inhibition, %; D3R cells, DiscoveRx beta-arrestin luminescence, antagonist mode; active compounds read low; 2.5% of 360,000 active; P35462; in the data active = max response below about -50%; inconclusive = no clear call, values can overlap the other calls
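Cells plated overnight at 1500 cells/well, then exposed to library compounds with dopamine controls for 90 minutes at 37 degrees C. DiscoveRx reagent added for 30–60 minutes at room temperature; luminescence read, quantitative HTS format.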
D1 PAM = enhances dopamine response at the human D1 receptor; potentiation, % at 10 µM; HEK293 TREx D1 cells, calcium flux, dopamine EC20 potentiation; AID 504651; 0.036% of 360,000 active; P21728; in the data active = potentiation above about 30%
D1 antag = human D1 dopamine receptor antagonism. P21728. HEK293 TREx D1 cells, calcium flux, dopamine EC80; active compounds read low. activity change, negative = inhibition, % at 10 µM. 3.2% of 360,000 active. AID 504652; in the data active = activity change below about -30%
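Tetracycline-induced HEK293 T-REx cells with force-coupled D1 receptor were loaded with a no-wash calcium dye. Compound was added after a 10 s baseline and read kinetically for 180 s; EC80 dopamine was then added and calcium flux followed another 180 s.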
Large screens that a line does not name were inactive. Only some compounds are listed: those with a hit (about 6.1% of all), similar ones and a draw of the others.

COc1ccccc1N1CCN(CCCCOc2ccc(C)cc2C)CC1	DRD3 antagonist -86
COc1ccc(S(=O)(=O)N(Cc2nc(-c3cccc(C)c3)no2)C2CCCCC2)cc1	none (no result: DRD3 antagonist)
O=[N+]([O-])c1cc2c(cc1CN1CCN(c3ccccc3F)CC1)OCO2	DRD3 antagonist -52
C=C(C)[C@@H]1CC=C(CN2CCN(Cc3ccccc3)CC2)CC1	DRD3 antagonist -65.0
CSc1nc(=O)n(CCC#N)nc1SC	DRD3 antagonist -65 (no result: D1 agonist, D1 PAM, D1 antag)
CCOC(=O)C1CCN(C(=O)C2COc3ccccc3C2)CC1 (stereo unspecified)	none (no result: DRD3 antagonist)
CCCOC(=O)c1ccc(NC(=O)c2ccc(Br)o2)cc1	D1 antag -32.0
CCc1ccc(CNC(=O)c2ccc(NC(=O)N3CC(C)Sc4ccccc43)cc2)cc1 (stereo unspecified)	none (no result: DRD3 antagonist)
Cc1ccc(N(C)C(=O)Cn2nc(Cc3ccncc3)c3ccccc3c2=O)cc1C	none (no result: DRD3 antagonist)
CCc1ccc(C(=O)NC(C(=O)NCC2CCCO2)C(C)C)cc1 (stereo unspecified)	DRD3 antagonist -88
N#CCC(N)=C(C#N)C#N	D1 agonist 80.2
CC1(C)Oc2ccc3ccc(=O)oc3c2/C(=C/NNC(N)=O)C1=O	DRD3 antagonist -111.5
Cc1ccc2[nH]c(=O)c(CN(C(=O)c3cccc(Cl)c3)C(C)(C)C)cc2c1	none (no result: DRD3 antagonist)
COc1cc(OC)c(NS(=O)(=O)c2c(C(=O)N3CCCCCC3)c(C)n(C)c2C)cc1Cl	none (no result: DRD3 antagonist)
NC(=O)CSc1nnc(NC(=O)C23CC4CC(CC(C4)C2)C3)s1	DRD3 agonist 40.4
CCCCn1nnc(NC(=O)c2ccc(-c3cccc(Cl)c3)o2)n1	DRD3 antagonist -86
OCCn1c(-c2ccc(F)cc2)csc1=Nc1ccccc1	D1 antag -30.9
O=C(N/N=C/c1ccc(OCc2cnc(Cl)s2)cc1)c1ccncc1	D1 antag -33
CC(=O)c1ccc(OC2OCCOC2Oc2ccc(C(C)=O)cc2)cc1 (stereo unspecified)	D1 antag -39
COc1ccc(-n2ncc(C(=O)N3CCN(Cc4ccccc4)CC3)c2C2CCN(C(=O)OC(C)(C)C)CC2)cc1	none (no result: DRD3 antagonist)
CCCSc1ncc(Cl)c(C(=O)N2CCN(c3cccc(Cl)c3)CC2)n1	none (no result: DRD3 antagonist)
CCN(Cc1ccccc1OC)CC1CCCN(CCc2cccc(OC)c2)C1 (stereo unspecified)	none
Cc1ccc(S(=O)(=O)NCCSc2nnnn2-c2cc(C)ccc2C)cc1	D1 antag -40
CCOC(=O)C(C)n1cnc2c(cnn2-c2ccc(Cl)cc2)c1=O (stereo unspecified)	none
NS(=O)(=O)c1ccc(N=Nc2c(-c3ccccc3)[nH]n(-c3nc(-c4ccccc4)cs3)c2=O)cc1	DRD3 antagonist -65.9
CC(C)(C)OC(=O)N1CCC(c2c(C(=O)NCc3cccs3)cnn2-c2cccc(F)c2)CC1	none (no result: DRD3 antagonist)
Cc1cccc(CSc2cn(CC(=O)N3CCCCC3)c3ccccc23)c1	none (no result: DRD3 antagonist)
O=C(N/N=C/c1coc2ccccc2c1=O)c1ccccc1	D1 antag -44
CC1CCCN(S(=O)(=O)c2cccc(C(=O)NCc3ccco3)c2)C1 (stereo unspecified)	DRD3 antagonist inconclusive
O=C(O)c1ccc(N2C(=O)CSC2=S)cc1	none (no result: D1 agonist, D1 PAM, D1 antag)
COc1cccc(OC(=O)CSc2nnc(-c3cccs3)o2)c1	none (no result: DRD3 antagonist)
O=C(NCCCN1CCCCCC1)c1ccc2c(c1)sc1nc(-c3ccccc3)cn12	none (no result: DRD3 antagonist)
Cc1ccc(-n2nc3c(=O)n(CC(=O)NCC(C)c4ccccc4)nc(C)c3c2C)cc1 (stereo unspecified)	none (no result: DRD3 antagonist)
CCC1=NN(C(=O)Cc2ccc([N+](=O)[O-])cc2)C(O)(c2ccncc2)C1 (stereo unspecified)	none
COc1ccc2cc3c(N)c(C(=O)NCc4ccco4)sc3nc2c1	DRD3 antagonist -55
CCOc1ccc(N(CC(=O)Nc2ccc3c(c2)OCO3)S(=O)(=O)c2ccccc2)cc1	D1 antag -46.0 (no result: DRD3 antagonist)
O=c1c2cc(N3CCOCC3)ccc2[nH]c(=S)n1CCCN1CCCC1	DRD3 antagonist -72.9
CC1=NN(Cc2ccccc2)C(=O)C1	D1 antag -36
CN(Cc1c(O)ccc2c1oc(=O)c1ccccc12)C1CCCCC1	DRD3 antagonist -57.4
Cn1c(=O)c2c(nc(NCCCO)n2CCc2ccccc2)n(C)c1=O	none
O=C(NCC1CCCO1)c1cccc2c1C(=O)c1ccc(N3CCC(Cc4ccccc4)CC3)cc1S2(=O)=O (stereo unspecified)	DRD3 agonist 50 (no result: D1 agonist, D1 PAM, D1 antag)
COc1ccc(C(CC(=O)N2CCOCC2)c2c(OC)cc(OC)c3c(-c4ccccc4)cc(=O)oc23)cc1 (stereo unspecified)	D1 antag -41
COc1ccccc1Nc1nn2c(=O)c3ccc(C(=O)NCCC4=CCCCC4)cc3nc2s1	none (no result: DRD3 antagonist)
Cc1ccc(C(=O)N/C(=C/c2cccc([N+](=O)[O-])c2)C(=O)NC(C)C)cc1	none
O/C(=C\c1ccc2ccccc2n1)c1ccc(O)cc1O	D1 agonist 71
O=S(=O)(c1ccccc1)N1CCc2ccccc2C1	none
Cc1nc(C)c(CCNS(=O)(=O)c2ccc(C)c(C)c2)s1	none (no result: DRD3 antagonist)
Cc1cccc(NC(=O)c2ccc(S(=O)(=O)N(C)C)cc2)c1	none
Cc1ccc(C2CC(=O)N(Cc3ccccc3)c3c2c(C)nn3-c2nc(C)cc(C)n2)cc1 (stereo unspecified)	none (no result: DRD3 antagonist)
Cc1ccc(OCCCN2CCC(C(O)(c3ccccc3)c3ccccc3)CC2)cc1	none (no result: D1 agonist, D1 PAM, D1 antag)
Cc1ccc(Cc2nc3ccccc3nc2SCC(=O)N2CCCCC2C)cc1 (stereo unspecified)	none (no result: DRD3 antagonist)
CCS(=O)(=O)N1CCN(S(=O)(=O)c2ccc3ccccc3c2)CC1	none
O=C(Nc1ccc(F)cc1)C(c1ccccc1)N1CCN(c2cccc(C(F)(F)F)n2)CC1 (stereo unspecified)	none (no result: D1 agonist, D1 PAM, D1 antag)
COc1ccc(C2C=C(c3ccc(Cl)cc3)Nc3nc(NC(C)=O)nn32)cc1 (stereo unspecified)	D1 agonist 40 (no result: DRD3 agonist, DRD3 antagonist)
Cc1ccc(NC(=O)CN2CCC(C(=O)c3ccc(F)cc3)CC2)cc1	DRD3 antagonist -69
O=C1c2ccccc2S(=O)(=O)c2cc(C(=O)N(c3ccccn3)c3ccccn3)ccc21	D1 agonist 300
S=c1[nH]nc(COc2ccccc2)n1/N=C/c1ccncc1	none (no result: D1 antag)
CCOC(=O)c1c(-c2ccccc2)csc1NC(=O)c1ccc(S(=O)(=O)N2CC(C)OC(C)C2)cc1 (stereo unspecified)	none
COc1ccc(CC2(CO)CCN(CC3=Cc4cc(Cl)ccc4OC3)CC2)cc1	DRD3 antagonist -75
O=C(NC1CCCCC1)c1cc2ccccc2cc1O	none
CC(NS(=O)(=O)c1ccc(Cl)c(Cl)c1)C(=O)Nc1cccnc1 (stereo unspecified)	DRD3 antagonist -57 (no result: D1 agonist, D1 PAM, D1 antag)
O=[N+]([O-])c1ccc(/C=N\O)o1	none (no result: D1 agonist, DRD3 antagonist, D1 PAM, D1 antag)
CCN(C(=O)c1cccn(Cc2cccc(Cl)c2)c1=O)c1ccccc1	none (no result: DRD3 antagonist)
COc1ccc(C(CNC(=O)c2cc3ccccc3cc2OC)N2CCCC2)cc1 (stereo unspecified)	DRD3 antagonist -56
COc1ccc(NC(=O)c2cnc3cc(C)ccn3c2=O)c(OC)c1	none (no result: DRD3 antagonist)
Cc1cc(C)c(NC(=O)C2CCN(C(=O)N3CCOc4ccccc43)CC2)c(C)c1	none (no result: DRD3 antagonist)
